# Assay results: the supplement of paper PMC8728848
# This is one part of a sample in which the strongest signals are shown more often than they occur.
# Columns and labels:
# Test in all cases: glycan array binding signal (z-score within array); higher = stronger binding
# Settings in all cases: glycan notation: IUPAC condensed, linker removed
# [1] = molecular target: Fuc(a1-2)Gal(b1-3)GalNAc(a1-3)[Fuc(a1-2)]Gal(b1-4)GlcNAc
# How it was run: (§1)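 Columns mapping to the same glycan were averaged after glycan names were converted to IUPAC-condensed notation. The data come from 3228 arrays in the Consortium for Functional Glycomics database, limited to those with an available protein sequence. Binding is reported as a within-array Z-score averaged across arrays of one protein sequence and across linkers.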
# [2] = molecular target: Fuc(a1-2)Gal(b1-3)GlcNAc(b1-2)Man(a1-3)[Fuc(a1-2)Gal(b1-3)GlcNAc(b1-2)Man(a1-6)]Man(b1-4)GlcNAc(b1-4)[Fuc(a1-6)]GlcNAc
# How it was run: as §1
# [3] = molecular target: Fuc(a1-2)Gal(b1-3)GlcNAc(b1-3)Gal(b1-4)Glc
# How it was run: as §1
# Fuc(a1-2)Gal(b1-4)Glc = molecular target: Fuc(a1-2)Gal(b1-4)Glc
# How it was run: as §1
# [4] = molecular target: Fuc(a1-2)Gal3S(b1-4)GlcNAc
# How it was run: as §1
# [5] = molecular target: Fuc(a1-2)Gal6S(b1-4)Glc6S
# How it was run: as §1
# [6] = molecular target: Fuc(a1-2)[GalNAc(a1-4)]Gal(b1-4)GlcNAc
# How it was run: as §1
# [7] = molecular target: Fuc(a1-3)[Gal(b1-4)]GlcNAc
# How it was run: as §1
# Gal(a1-3)Gal(b1-3)GlcNAc = molecular target: Gal(a1-3)Gal(b1-3)GlcNAc
# How it was run: as §1
# [8] = molecular target: Gal(a1-3)Gal(b1-3)[Fuc(a1-4)]GlcNAc(b1-2)Man(a1-3)[Gal(a1-3)Gal(b1-3)[Fuc(a1-4)]GlcNAc(b1-2)Man(a1-6)]Man(b1-4)GlcNAc(b1-4)GlcNAc
# How it was run: as §1
# Gal(a1-4)Gal(b1-4)Glc = molecular target: Gal(a1-4)Gal(b1-4)Glc
# How it was run: as §1
# [9] = molecular target: Gal(b1-3)GlcNAc(b1-2)[Gal(b1-3)GlcNAc(b1-6)]Man(a1-6)[Gal(b1-3)GlcNAc(b1-2)Man(a1-3)]Man(b1-4)GlcNAc(b1-4)GlcNAc
# How it was run: as §1
# [10] = molecular target: Gal(b1-3)GlcNAc(b1-3)Gal(b1-3)GlcNAc
# How it was run: as §1
# [11] = molecular target: Gal(b1-3)GlcNAc(b1-3)Gal(b1-4)GlcNAc(b1-3)Gal(b1-4)GlcNAc(b1-2)[Gal(b1-3)GlcNAc(b1-3)Gal(b1-4)GlcNAc(b1-3)Gal(b1-4)GlcNAc(b1-6)]Man(a1-6)[Gal(b1-3)GlcNAc(b1-3)Gal(b1-4)GlcNAc(b1-3)Gal(b1-4)GlcNAc(b1-2)Man(a1-3)]Man(b1-4)GlcNAc(b1-4)[Fuc(a1-6)]GlcNAc
# How it was run: as §1
# [12] = molecular target: Gal(b1-3)[Fuc(a1-4)]GlcNAc(b1-3)Gal(b1-4)GlcNAc
# How it was run: as §1
# [13] = molecular target: Gal(b1-3)[Neu5Ac(a2-6)]GlcNAc(b1-4)Gal(b1-4)Glc
# How it was run: as §1
# [14] = molecular target: Gal(b1-3)[Neu5Ac(b2-6)]GalNAc
# How it was run: as §1
# [15] = molecular target: Gal(b1-4)GalNAc(b1-3)[Fuc(a1-2)]Gal(b1-4)GlcNAc
# How it was run: as §1
# [16] = molecular target: Gal(b1-4)GlcNAc(a1-6)Gal(b1-4)GlcNAc
# How it was run: as §1
# Gal(b1-4)GlcNAc(b1-2)Man = molecular target: Gal(b1-4)GlcNAc(b1-2)Man
# How it was run: as §1
# [17] = molecular target: Gal(b1-4)GlcNAc(b1-2)[Gal(b1-4)GlcNAc(b1-4)]Man(a1-3)[Gal(b1-4)GlcNAc(b1-2)Man(a1-6)]Man(b1-4)GlcNAc(b1-4)GlcNAc
# How it was run: as §1
# [18] = molecular target: Gal(b1-4)GlcNAc(b1-2)[Gal(b1-4)GlcNAc(b1-4)]Man(a1-3)[GlcNAc(b1-4)][Gal(b1-4)GlcNAc(b1-2)[Gal(b1-4)GlcNAc(b1-6)]Man(a1-6)]Man(b1-4)GlcNAc(b1-4)GlcNAc
# How it was run: as §1
# [19] = molecular target: Gal(b1-4)GlcNAc(b1-2)[Gal(b1-4)GlcNAc(b1-6)]Man(a1-6)[Gal(b1-4)GlcNAc(b1-2)Man(a1-3)]Man(b1-4)GlcNAc(b1-4)GlcNAc
# How it was run: as §1
# [20] = molecular target: Gal(b1-4)GlcNAc(b1-2)[Gal(b1-4)GlcNAc(b1-6)]Man(a1-6)[Gal(b1-4)GlcNAc(b1-2)Man(a1-3)]Man(b1-4)GlcNAc(b1-4)[Fuc(a1-6)]GlcNAc
# How it was run: as §1
# [21] = molecular target: Gal(b1-4)GlcNAc(b1-2)[Gal(b1-4)GlcNAc(b1-6)]Man(a1-6)[GlcNAc(b1-4)][Gal(b1-4)GlcNAc(b1-2)[Gal(b1-4)GlcNAc(b1-4)]Man(a1-3)]Man(b1-4)GlcNAc(b1-4)[Fuc(a1-6)]GlcNAc
# How it was run: as §1
# [22] = molecular target: Gal(b1-4)GlcNAc(b1-3)Gal(b1-4)GlcNAc(b1-2)[Gal(b1-4)GlcNAc(b1-3)Gal(b1-4)GlcNAc(b1-6)]Man(a1-6)[Gal(b1-4)GlcNAc(b1-3)Gal(b1-4)GlcNAc(b1-2)Man(a1-3)]Man(b1-4)GlcNAc(b1-4)[Fuc(a1-6)]GlcNAc
# How it was run: as §1
# [23] = molecular target: Gal(b1-4)GlcNAc(b1-3)Gal(b1-4)GlcNAc(b1-3)Gal(b1-4)GlcNAc(b1-2)Man(a1-3)[Gal(b1-4)GlcNAc(b1-3)Gal(b1-4)GlcNAc(b1-3)Gal(b1-4)GlcNAc(b1-2)Man(a1-6)]Man(b1-4)GlcNAc(b1-4)[Fuc(a1-6)]GlcNAc
# How it was run: as §1
# [24] = molecular target: Gal(b1-4)GlcNAc(b1-3)Gal(b1-4)GlcNAc(b1-3)Gal(b1-4)GlcNAc(b1-2)[Gal(b1-4)GlcNAc(b1-3)Gal(b1-4)GlcNAc(b1-3)Gal(b1-4)GlcNAc(b1-6)]Man(a1-6)[Gal(b1-4)GlcNAc(b1-3)Gal(b1-4)GlcNAc(b1-3)Gal(b1-4)GlcNAc(b1-2)Man(a1-3)]Man(b1-4)GlcNAc(b1-4)[Fuc(a1-6)]GlcNAc
# How it was run: as §1
# [25] = molecular target: Gal(b1-4)GlcNAc(b1-3)Gal(b1-4)GlcNAc(b1-3)Gal(b1-4)GlcNAc(b1-3)Gal(b1-4)GlcNAc(b1-2)Man(a1-3)[Gal(b1-4)GlcNAc(b1-3)Gal(b1-4)GlcNAc(b1-3)Gal(b1-4)GlcNAc(b1-3)Gal(b1-4)GlcNAc(b1-2)Man(a1-6)]Man(b1-4)GlcNAc(b1-4)[Fuc(a1-6)]GlcNAc
# How it was run: as §1
# [26] = molecular target: Gal(b1-4)GlcNAc(b1-3)Gal(b1-4)GlcNAc(b1-3)Gal(b1-4)GlcNAc(b1-3)Gal(b1-4)GlcNAc(b1-2)[Gal(b1-4)GlcNAc(b1-3)Gal(b1-4)GlcNAc(b1-3)Gal(b1-4)GlcNAc(b1-3)Gal(b1-4)GlcNAc(b1-6)]Man(a1-6)[Gal(b1-4)GlcNAc(b1-3)Gal(b1-4)GlcNAc(b1-3)Gal(b1-4)GlcNAc(b1-3)Gal(b1-4)GlcNAc(b1-2)Man(a1-3)]Man(b1-4)GlcNAc(b1-4)[Fuc(a1-6)]GlcNAc
# How it was run: as §1
binder,measurement,setting,value
Threefoil (Haloarcula marismortui) (protein) GSSHHHHHHHHHHSSGLVPRGSHMGDGYYKLVARHSGKALDVENASTSDGANVIQYSYSGGDNQQWRLVDLGDGYYKLVARHSGKALDVENASTSDGANVIQYSYSGGDNQQWRLVDLGDGYYKLVARHSGKALDVENASTSDGANVIQYSYSGGDNQQWRLVDL,glycan array binding signal (z-score),[1],-0.165
same,glycan array binding signal (z-score),[2],0.056
same,glycan array binding signal (z-score),[3],-0.192
same,glycan array binding signal (z-score),Fuc(a1-2)Gal(b1-4)Glc,-0.107
same,glycan array binding signal (z-score),[4],-0.199
same,glycan array binding signal (z-score),[5],-0.153
same,glycan array binding signal (z-score),[6],-0.341
same,glycan array binding signal (z-score),[7],-0.151
same,glycan array binding signal (z-score),Gal(a1-3)Gal(b1-3)GlcNAc,-0.298
same,glycan array binding signal (z-score),[8],-0.217
same,glycan array binding signal (z-score),Gal(a1-4)Gal(b1-4)Glc,0.139
same,glycan array binding signal (z-score),[9],0.155
same,glycan array binding signal (z-score),[10],-0.266
same,glycan array binding signal (z-score),[11],0.426
same,glycan array binding signal (z-score),[12],0.307
same,glycan array binding signal (z-score),[13],-0.13
same,glycan array binding signal (z-score),[14],-0.229
same,glycan array binding signal (z-score),[15],-0.231
same,glycan array binding signal (z-score),[16],0.067
same,glycan array binding signal (z-score),Gal(b1-4)GlcNAc(b1-2)Man,-0.105
same,glycan array binding signal (z-score),[17],3.48
same,glycan array binding signal (z-score),[18],8.13
same,glycan array binding signal (z-score),[19],0.527
same,glycan array binding signal (z-score),[20],3.39
same,glycan array binding signal (z-score),[21],6.8
same,glycan array binding signal (z-score),[22],6.34
same,glycan array binding signal (z-score),[23],6.67
same,glycan array binding signal (z-score),[24],9.87
same,glycan array binding signal (z-score),[25],3.74
same,glycan array binding signal (z-score),[26],7.31
